PubChem BioAssay
The source made the active and inactive calls. How the calls were made is not given here.

Assay: Brca1-Bard1 BiLC signal decrease – luminescence, single concentration, counter-screen for Mdm2/MdmX interaction inhibitor project, confirmation (AID 504668)
Settings: Brca1/Bard1 bimolecular luciferase complementation counterscreen, at 8 µM, active compounds read high

Question: With `CC(=O)Nc1nc(C)c(-c2csc(Nc3ccc(S(N)(=O)=O)cc3)n2)s1` as the compound, how does the inhibition read?
Answer: The inhibition was 31.7% (active).

Question: Which inhibition does the source give for `Cc1nc(-n2[nH]c3c(c2=O)CCCC3)[nH]c(=O)c1Cc1ccccc1` here?
Answer: The inhibition was 30.8% (active).

Question: Which inhibition does the source give for `C/C(=N\NC(=O)COc1cccc(C)c1)c1ccc2ccccc2c1O` here?
Answer: The inhibition was 33.6% (active).

Question: Which inhibition does the source give for `Cc1cccc(NS(=O)(=O)c2ccc(C)c(C(=O)OCC(=O)Nc3cc(C)on3)c2)c1` here?
Answer: Its inhibition is 32.1% (active).

Question: Which inhibition does the source give for `N#Cc1ccc(NC(=O)Nc2ccc(Oc3ccc(NC(=O)Nc4ccc(C#N)cc4)cc3)cc2)cc1` here?
Answer: The inhibition was 35.1% (active).

Question: For `Oc1ccc(/C=N/Nc2nc(-c3ccccc3F)nc3ccccc23)c(O)c1`, which inhibition is on record?
Answer: The inhibition was 31% (active).

Question: With `N#Cc1c(-c2ccccc2)c(-c2ccccc2)nn(CC(=O)NNC(=O)Nc2ccc(Cl)c(Cl)c2)c1=O` as the compound, how does the inhibition read?
Answer: The inhibition was 35.9% (active).

Question: With `Cc1cccc(NC(=S)N(CCCN2CCCC2)Cc2cccn2Cc2ccc(Cl)cc2)c1` as the compound, how does the inhibition read?
Answer: Its inhibition is 23.4% (active).

Question: For `Cc1c(Cl)cccc1N/C(SCC(=O)N1CCCCCC1)=C(/C#N)c1nc2ccccc2s1`, which inhibition is on record?
Answer: Its inhibition is 36% (active).

Question: Which inhibition does the source give for `C=CCn1c(O)c(N=NC(=S)Nc2cccc(C)c2)c2ccccc21` here?
Answer: Its inhibition is 33.1% (active).

Question: With `CCOC(=O)c1sc(NC(=O)Nc2cccc(Cl)c2)cc1C` as the compound, how does the inhibition read?
Answer: The inhibition was 34.4% (active).

Question: Which inhibition does the source give for `Cn1cc(C(=O)N/N=C/c2c(O)ccc3ccccc23)ccc1=O` here?
Answer: Its inhibition is 27% (active).

Question: Which inhibition does the source give for `CCCC(=O)NC(NC(=S)Nc1ccc(N=Nc2ccccc2)cc1)C(Cl)(Cl)Cl` (stereo not given) here?
Answer: Its inhibition is 32.4% (active).

Question: For `Oc1c(C(c2ccccn2)N2CCC(Cc3ccccc3)CC2)cc(Cl)c2cccnc12` (stereo not given), which inhibition is on record?
Answer: Its inhibition is 33.2% (active).

Question: Which inhibition does the source give for `CC(C)[C@H](NC(=O)c1ccccc1Cl)C(=O)Nc1nc(-c2ccccn2)cs1` here?
Answer: Its inhibition is 35.6% (active).

Question: With `COc1ccc(Nc2ncnc3ccc(Br)cc23)cc1OC` as the compound, how does the inhibition read?
Answer: The inhibition was 30.5% (active).

Question: Which inhibition does the source give for `Cn1nnnc1Sc1ncnc2scc(-c3cccc(S(C)(=O)=O)c3)c12` here?
Answer: The inhibition was 27.4% (active).

Question: Which inhibition does the source give for `O=C(c1ccco1)N1CCN(C(=O)C2CCCc3c2[nH]c2ccc(Cl)cc32)CC1` (stereo not given) here?
Answer: Its inhibition is 28.5% (active).

Question: Which inhibition does the source give for `Cc1noc(-c2ccc(C(F)(F)F)cc2)c1NC(=O)Nc1ccc(Cl)cc1` here?
Answer: The inhibition was 24.2% (active).

Question: For `CC(C)(C)C(=O)N1CCN(c2ccc(NC(=O)c3ccc([N+](=O)[O-])o3)cc2)CC1`, which inhibition is on record?
Answer: Its inhibition is 30.5% (active).

Question: With `CCOC(=O)c1cccc2c1-c1ccccc1/C2=N/O` as the compound, how does the inhibition read?
Answer: The inhibition was 30.6% (active).

Question: Which inhibition does the source give for `Cc1ccc(-c2csc(NC3OC(=O)c4ccccc43)n2)cc1` (stereo not given) here?
Answer: The inhibition was 23.7% (active).

Question: With `COc1ccc(-n2c(SCC(=O)Nc3ncc(Cl)cc3Cl)nc3ccccc32)cc1` as the compound, how does the inhibition read?
Answer: Its inhibition is 29.2% (active).

Question: Which inhibition does the source give for `CC(C)=CCc1c2c(c(O)c3c(=O)c4c(oc13)-c1cc(O)c(O)cc1OC4C=C(C)C)C=CC(C)(C)O2` (stereo not given) here?
Answer: The inhibition was 34.4% (active).

Question: Which inhibition does the source give for `COc1ccc(C(=O)C(CCCCC(CN(C)C)C(=O)c2ccc(OC)cc2)CN(C)C)cc1` (stereo not given) here?
Answer: Its inhibition is 30.7% (active).
